Laboratory results: PubChem BioAssay
Activity calls are given as the source filed them. Unless noted, the rule behind the calls is not given here.

Columns and labels:
[1] = anti-His antibody binders, primary screen, artefact control for SMM control protein annotation, biochemical, small-molecule microarray, 635 nm fluorescence (AID 1128); conditions: anti-His Alexa647 antibody binding, higher = more signal;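 note: score merges feature fluorescence with signal-to-noise for each printed compound spot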
[2] = test system: Human papillomavirus type 1a E7 protein (residues 1-88); experiment: HPV1a E7 small-molecule binders, primary screen, biochemical, small-molecule microarray, residues 1-88, 635 nm (AID 1129); conditions: small-molecule microarray binding, fluorescence 635 nm; higher = more signal
[3] = target: Focal adhesion kinase 1 (Homo sapiens) (UniProt Q05397); experiment: small-molecule microarray binders of FAK, primary screen, biochemical, 635/667 nm fluorescence, BSA, DTT (AID 1130); conditions: PTK2 binding, 635 nm fluorescence, higher = more signal;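 note: composite of spot emission at 667 nm and signal to noise over triplicate slides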
Focal adhesion kinase 1 (Homo sapiens), sequence (Q05397 whole entry, looked up): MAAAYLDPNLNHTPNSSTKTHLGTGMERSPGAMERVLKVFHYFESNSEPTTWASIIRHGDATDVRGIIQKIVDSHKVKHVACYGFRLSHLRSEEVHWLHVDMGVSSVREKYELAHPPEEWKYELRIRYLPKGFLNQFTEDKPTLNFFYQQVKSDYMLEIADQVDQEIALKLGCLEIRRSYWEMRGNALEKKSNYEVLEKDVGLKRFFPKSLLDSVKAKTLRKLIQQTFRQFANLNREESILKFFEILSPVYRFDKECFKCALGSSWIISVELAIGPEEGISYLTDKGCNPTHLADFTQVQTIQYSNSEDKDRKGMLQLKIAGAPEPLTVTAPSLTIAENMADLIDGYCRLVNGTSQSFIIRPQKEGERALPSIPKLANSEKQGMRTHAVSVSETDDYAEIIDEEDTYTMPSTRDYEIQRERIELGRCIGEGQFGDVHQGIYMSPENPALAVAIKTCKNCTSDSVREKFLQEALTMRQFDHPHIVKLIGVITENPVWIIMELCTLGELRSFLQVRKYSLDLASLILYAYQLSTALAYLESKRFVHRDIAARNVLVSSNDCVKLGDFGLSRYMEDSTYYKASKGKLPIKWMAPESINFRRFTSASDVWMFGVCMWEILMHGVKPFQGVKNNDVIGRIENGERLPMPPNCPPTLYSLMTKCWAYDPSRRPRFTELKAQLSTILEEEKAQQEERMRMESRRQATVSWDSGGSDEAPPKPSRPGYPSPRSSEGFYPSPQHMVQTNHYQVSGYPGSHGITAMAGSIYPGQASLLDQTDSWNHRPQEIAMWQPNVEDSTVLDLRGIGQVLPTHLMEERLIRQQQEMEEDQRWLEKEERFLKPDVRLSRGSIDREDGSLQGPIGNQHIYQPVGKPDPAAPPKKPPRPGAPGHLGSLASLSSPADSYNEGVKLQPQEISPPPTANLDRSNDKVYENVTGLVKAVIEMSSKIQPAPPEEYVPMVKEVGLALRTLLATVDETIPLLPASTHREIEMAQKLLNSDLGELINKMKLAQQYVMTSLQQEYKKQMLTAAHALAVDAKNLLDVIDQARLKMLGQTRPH

[4] = test system: Fibrinogen (Alexa647-labelled); experiment: fibrinogen binders on compound microarrays, profiling panel, artefact control for SMM control-protein annotation, biochemical, small-molecule microarray, 635/667 nm fluorescence (AID 1131); conditions: fibrinogen-A647 binding fluorescence, higher = more signal;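 note: z-score merges 667 nm fluorescence with per-spot signal-to-noise over triplicate slides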
[5] = target: Follistatin (Homo sapiens) (UniProt P19883); experiment: follistatin binders on small-molecule microarrays, primary screen, biochemical, small-molecule microarray, 635/667 nm fluorescence (AID 1132); conditions: FST binding, 635 nm fluorescence, higher = more signal
Follistatin (Homo sapiens), sequence (P19883 whole entry, looked up): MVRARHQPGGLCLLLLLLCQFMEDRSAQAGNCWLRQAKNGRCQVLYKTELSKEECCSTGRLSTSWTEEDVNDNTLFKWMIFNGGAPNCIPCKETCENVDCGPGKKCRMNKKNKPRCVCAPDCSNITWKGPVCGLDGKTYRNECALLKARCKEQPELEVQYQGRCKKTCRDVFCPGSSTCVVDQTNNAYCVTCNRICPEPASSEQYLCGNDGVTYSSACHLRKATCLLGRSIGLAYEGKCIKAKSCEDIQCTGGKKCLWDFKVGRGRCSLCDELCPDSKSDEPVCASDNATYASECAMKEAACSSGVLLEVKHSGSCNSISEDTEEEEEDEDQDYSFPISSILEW

[6] = target: Fibroblast growth factor 2 (Homo sapiens) (UniProt P09038); experiment: FGF2 binders on small-molecule microarrays, primary screen, biochemical, small-molecule microarray, 635/667 nm fluorescence (AID 1133); conditions: small-molecule microarray binding, FGF2, fluorescence 635/667; higher = more signal
Fibroblast growth factor 2 (Homo sapiens), sequence (P09038 whole entry, looked up): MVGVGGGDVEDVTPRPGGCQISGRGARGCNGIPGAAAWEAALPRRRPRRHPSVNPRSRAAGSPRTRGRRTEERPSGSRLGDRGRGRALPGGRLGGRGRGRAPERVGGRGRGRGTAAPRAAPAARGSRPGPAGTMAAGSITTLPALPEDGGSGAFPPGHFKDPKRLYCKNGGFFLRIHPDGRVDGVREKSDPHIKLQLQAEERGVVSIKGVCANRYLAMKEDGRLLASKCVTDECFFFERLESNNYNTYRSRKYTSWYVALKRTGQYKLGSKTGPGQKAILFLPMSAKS

[7] = mitochondrial membrane potential change in A549 cells, profiling panel, cell-based, JC-1 fluorescence, basal, 24 h, 100 nL (AID 1138); conditions: higher = more signal;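 note: A549 lung adenocarcinoma cells under basal conditions with no added stimulus; test concentration not given here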
Lefty1 = Lefty1 binders on small-molecule microarrays, primary screen, biochemical, small-molecule microarray, 635/667 nm fluorescence (AID 1139); conditions: small-molecule microarray binding, fluorescence 635/667; higher = more signal
[8] = test system: wheat germ agglutinin (Triticum aestivum), Alexa647-labelled; experiment: wheat germ agglutinin binders on compound microarrays, profiling panel, artefact control for SMM control-protein annotation, biochemical, small-molecule microarray, 635/667 nm fluorescence (AID 1140); conditions: WGA-A647 binding, 635 nm fluorescence, higher = more signal;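 note: score merges 667 nm feature emission with signal to noise over triplicate slides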
[9] = target: Luciferin 4-monooxygenase (Photinus pyralis) (UniProt P08659); experiment: firefly luciferase enzyme inhibitors, primary screen, biochemical, luminescence, purified enzyme, 2006 set (AID 1141); conditions: SteadyGlo luminescence, 30 min, higher = more signal, called active from +8 up or from −8 down;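 note: cell-free assay with purified firefly luciferase at 100 ng per well in PBS; test concentration not given here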
Luciferin 4-monooxygenase (Photinus pyralis), sequence (P08659 whole entry, looked up): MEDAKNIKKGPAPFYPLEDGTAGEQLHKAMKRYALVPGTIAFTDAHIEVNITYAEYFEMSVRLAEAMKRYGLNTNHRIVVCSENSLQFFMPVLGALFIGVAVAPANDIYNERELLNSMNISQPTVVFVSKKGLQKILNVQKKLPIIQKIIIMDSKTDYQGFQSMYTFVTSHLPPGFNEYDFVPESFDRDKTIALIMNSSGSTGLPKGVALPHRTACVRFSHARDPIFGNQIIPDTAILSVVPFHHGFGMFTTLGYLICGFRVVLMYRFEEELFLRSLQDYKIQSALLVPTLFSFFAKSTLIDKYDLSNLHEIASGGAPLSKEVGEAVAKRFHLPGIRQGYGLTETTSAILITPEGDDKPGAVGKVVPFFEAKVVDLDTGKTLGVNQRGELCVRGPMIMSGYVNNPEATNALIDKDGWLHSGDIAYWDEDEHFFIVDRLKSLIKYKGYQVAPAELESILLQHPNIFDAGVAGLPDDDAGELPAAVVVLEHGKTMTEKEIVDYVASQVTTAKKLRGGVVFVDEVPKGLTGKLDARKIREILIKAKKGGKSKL

[10] = test system: Wnt5a (protein binding on small-molecule microarray); experiment: Wnt5a binders on small-molecule microarray, primary screen, biophysical, 635/667 nm fluorescence (AID 1142); conditions: 635 nm fluorescence, higher = more signal;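 note: fluorescence read at 667 nm with signal to noise per printed feature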
[11] = cell viability in Huh7 cells, primary screen, cytotoxicity control for HCV replication inhibitor project, CellTiter-Glo luminescence, basal, 48 h (AID 1143); conditions: Huh7 HCV replicon, higher = more signal, called active from +8 up or from −8 down;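 note: Huh7 hepatoma cells carrying a hepatitis C replication reporter with no stimulus; test concentration not given here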
[12] = P. aeruginosa biofilm formation inhibitors, primary screen, PAO1 strain, BacTiter-Glo luminescence, LB-PBS (AID 1144); conditions: 12 h, higher = more signal
[13] = CREB reporter modulators without forskolin, primary screen, cell-based, PC12, CRE-LacZ reporter, unstimulated (AID 1145); conditions: no forskolin, luminescence, 4.5 h, higher = more signal, called active from +8 up or from −8 down
[14] = CREB reporter modulators under forskolin, primary screen, cell-based, PC12, CRE-LacZ reporter, forskolin-stimulated (AID 1146); conditions: luminescence, 4.5 h, higher = more signal, called active from +8 up or from −8 down;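 note: PC12 cells with 6xCRE LacZ reporter stimulated by forskolin 10 µM; beta-galactosidase reporter signal reflecting CREB driven transcription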
[15] = target: Streptavidin (Streptomyces avidinii) (UniProt P22629); experiment: streptavidin binders on small-molecule microarray, primary screen, artefact control for SMM compound annotation, biophysical, 635/667 nm fluorescence (AID 1147); conditions: streptavidin binding, higher = more signal;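 note: signal reflects streptavidin binding to arrayed compounds as a control protein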
Streptavidin (Streptomyces avidinii), sequence (P22629 whole entry, looked up): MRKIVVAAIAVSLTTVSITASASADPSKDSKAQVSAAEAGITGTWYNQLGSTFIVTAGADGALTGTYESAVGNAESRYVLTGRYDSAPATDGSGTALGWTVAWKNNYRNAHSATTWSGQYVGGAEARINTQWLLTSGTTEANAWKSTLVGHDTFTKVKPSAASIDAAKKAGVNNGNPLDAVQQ

[16] = small-molecule binders of probe aInhba, primary screen, biochemical, small-molecule microarray, 635/667 nm fluorescence (AID 1148); conditions: higher = more signal;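 note: score merges 667nm spot fluorescence with signal-to-noise for antibody binding to printed compounds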
Torsin-1A (Homo sapiens) [17] = target: Torsin-1A (Homo sapiens) (UniProt O14656); experiment: torsin A binders from cell lysate, primary screen, small-molecule microarray, wild-type, 635/667 nm (AID 1149); conditions: COS7 hTOR1A-WT lysate, 635 nm fluorescence, higher = more signal
Torsin-1A (Homo sapiens), sequence (O14656 whole entry, looked up): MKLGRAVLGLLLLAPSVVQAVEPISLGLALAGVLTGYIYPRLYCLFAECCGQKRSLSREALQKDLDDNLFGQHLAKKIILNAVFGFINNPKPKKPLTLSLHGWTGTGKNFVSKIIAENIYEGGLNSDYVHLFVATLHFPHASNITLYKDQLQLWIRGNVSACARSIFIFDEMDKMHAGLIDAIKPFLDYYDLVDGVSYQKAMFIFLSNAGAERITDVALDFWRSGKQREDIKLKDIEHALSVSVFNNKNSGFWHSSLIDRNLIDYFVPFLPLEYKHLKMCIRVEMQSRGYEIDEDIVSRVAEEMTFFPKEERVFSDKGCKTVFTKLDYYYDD

Torsin-1A (Homo sapiens) [18] = target: Torsin-1A (Homo sapiens) (UniProt O14656); experiment: small-molecule binders of mutant TOR1A in lysate, primary screen, cell lysate, small-molecule microarray, COS7 lysate, 635/667 nm fluorescence (AID 1150); conditions: COS7 hTOR1A mutant lysate, 635 nm fluorescence, higher = more signal;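 note: score pools 667 nm emission and signal to noise measuring lysate protein binding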
[19] = test system: Sonic hedgehog protein (Shh); experiment: small-molecule binders of Shh protein, primary screen, biochemical, small-molecule microarray, 635/667 nm fluorescence (AID 1151); conditions: small-molecule microarray binding, 635 nm fluorescence; higher = more signal;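 note: Shh protein binding to compounds spotted on small-molecule microarray slides; score combines spot fluorescence intensity with signal-to-noise across triplicate slides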

| SMILES | composite z-score [1] | composite z-score [2] | composite z-score [3] | composite z-score [4] | composite z-score [5] | composite z-score [6] | z-score [7] | composite z-score (Lefty1) | composite z-score [8] | z-score [9] | composite z-score [10] | z-score [11] | z-score [12] | z-score [13] | z-score [14] | composite z-score [15] | composite z-score [16] | composite z-score (Torsin-1A (Homo sapiens) [17]) | composite z-score (Torsin-1A (Homo sapiens) [18]) | composite z-score [19] |
| --- | --- | --- | --- | --- | --- | --- | --- | --- | --- | --- | --- | --- | --- | --- | --- | --- | --- | --- | --- | --- |
| COc1cc(OC)c(C(O)C2C=CC3C(=O)N(C)C(=O)C3N2NC(=O)OC(C)(C)C)cc1Br (stereo not given) | 0.476 | 1.29 | 0.776 | 1.03 | 1.25 | 0.128 | -0.942 | 0.42 | 1.23 | -0.996 (inactive) | 0.326 | 0.558 (inactive) | -0.224 (inactive) | 1.2 (inactive) | 0.922 (inactive) | 1.25 | 0.194 | 0.443 | 0.315 | 0.568 |
| COc1ccc([Si](C)(C)[C@H]2[C@H](CCn3cc([C@H](O)c4ccccc4)nn3)O[C@@]3(C(=O)N(Cc4ccc(N5C(=O)c6cccc7cccc5c67)cc4)c4ccccc43)[C@@H]2C)cc1 | 0.107 | 0.0893 | -0.254 | -0.153 | -0.185 | 0.768 | 2.81 | -0.0986 | 0.0681 | -1.19 (inactive) | -0.21 | -2.02 (inactive) | -1.05 (inactive) | 1.02 (inactive) | -0.715 (inactive) | 0.618 | -0.0791 | -0.734 | -0.35 | 0.232 |
| COc1ccc(NC(=O)O[C@H]2[C@H](OC(=O)Nc3ccccc3)[C@@H](OC(=O)Nc3ccccc3)[C@@H](OC)O[C@@H]2CO)cc1 | 1.77 | 1.21 | 0.634 | 0.825 | 1.34 | 1.72 | -0.506 | 0.512 | 0.626 | 0.0551 (inactive) | 1.48 | -4.91 (inactive) | -1.81 (inactive) | 0.895 (inactive) | -1.52 (inactive) | 0.0017 | 0.0342 | 0.66 | 1.26 | 1.17 |
| O[C@@H](Cc1ccccc1)[C@@H](/C=C/C1CC1)N(CC#Cc1ccccc1)Cc1cccc(Cl)c1 | -0.156 | -0.429 | -0.0816 | -0.6 | -1.19 | -1.43 | 0.513 | -0.954 | 0.197 | 0.466 (inactive) | -0.501 | -1.09 (inactive) | -0.94 (inactive) | 2.04 (inactive) | -0.295 (inactive) | -0.679 | -0.302 | -0.662 | -0.976 | -1.03 |
| CCCCC(=C=CC[C@@H](O)c1ccccc1OCCO)C[C@@H](O)COCc1ccccc1 | 0.0168 | -0.399 | 0.577 | 0.479 | 0.271 | 0.668 | 0.995 | 0.0842 | 0.0771 | -2.59 (inactive) | -0.027 | -2.16 (inactive) | -0.631 (inactive) | 17.1 (active) | -0.749 (inactive) | -0.385 | 0.257 | -0.745 | -0.592 | 0.697 |
| C=C(CCCC)/C(=C/C[C@@H](OC(=O)c1ccncc1)c1ccccc1OCCO)c1cnc2ccccc2c1 | 0.433 | 1.12 | 0.0585 | 0.963 | 1.44 | 1.43 | 1.34 | 1.61 | 1.17 | -0.514 (inactive) | 0.944 | -2.5 (inactive) | 0.207 (inactive) | 10.3 (active) | 0.689 (inactive) | 1.16 | 0.11 | 0.49 | -0.239 | 2.17 |
| C[N+](C)(C)CCCCCCNC(=O)[C@H]1C[C@H]2C(=O)N[C@@H](Cc3ccccc3)C(=O)N2[C@H]1c1ccc(O)cc1 | 1.32 | 0.0251 | -0.208 | -0.222 | 1.34 | 0.916 | 0.0402 | 1.34 | 0.112 | -0.555 (inactive) | 0.121 | -0.56 (inactive) | 0.271 (inactive) | -1.08 (inactive) | -0.227 (inactive) | -0.215 | -0.0695 | 0.561 | 0.313 | 1.94 |
| OCCCC1=CC(c2ccc(CN3CCCC3)cc2)N(Cc2sc3ccccc3c2Cl)CC1 (stereo not given) | 2.68 | 1.07 | 0.609 | 0.311 | 1.19 | 1.38 | 2.11 | 0.649 | 0.483 | -1.01 (inactive) | 0.774 | -2.99 (inactive) | 0.00672 (inactive) | 0.96 (inactive) | -0.134 (inactive) | 0.37 | 0.0633 | 0.598 | 0.842 | 1.46 |
| O=C1C2C=CC(C(O)c3ccccc3)N(Nc3ccccc3F)C2C(=O)N1c1ccccc1 (stereo not given) | 0.513 | 0.506 | 0.0669 | 0.168 | -0.0118 | -0.248 | 0.462 | 0.347 | 0.0842 | 0.541 (inactive) | 0.1 | -1.7 (inactive) | 0.298 (inactive) | 0.0707 (inactive) | 0.39 (inactive) | 0.23 | -0.127 | -0.292 | -0.493 | -0.244 |
| O=C(NCc1ccccc1)[C@@H]1c2ccccc2C(=O)N(Cc2ccccc2C(F)(F)F)[C@H]1c1ccc(CO)cc1 | -0.782 | 0.334 | 0.0179 | -0.709 | 0.592 | -0.133 | 1.86 | -0.324 | 0.32 | -0.745 (inactive) | -0.405 | -1.55 (inactive) | 0.714 (inactive) | 0.324 (inactive) | -0.0897 (inactive) | -0.752 | -0.201 | -1.55 | 0.0481 | -0.687 |
